Data as given in PubChem BioAssay (NCATS).
Where “and” joins values, the source holds several entries; their conditions need not be identical. Identical values can stand only once. Records with an inconclusive call do not appear. A number with no mark means an inactive call. Calls of active or inactive are those of the source. The call rests on the fitted dose curve; in most records, active means well fitted curve in the direction sought with a large enough effect; inconclusive means small, poorly fitted or top-dose-only effect, or another doubt; inactive means no such curve, though single readings can be large or run the other way.

Assay: qHTS Assay for Identifying Gametocytocidal Compounds (AID 743244);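 on max response: actives lower the fluorescent signal which means gametocytes are killed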
Details: P. falciparum 3D7 stage III-V gametocytes, alamarBlue, 72 h; max response: hits give low values
In short: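 Stage III–V gametocytes of P. falciparum 3D7 were seeded at 20,000 cells/well onto pre-dispensed compounds. After 72 h, 37 °C, 5% CO2, alamarBlue was added for another 24 h.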
On the % scale 0 is the no-effect control and ±100 the full control effect; potency means the concentration at half of the fitted maximal effect.

Row | Structure (SMILES) | max response | Potency
1 | CN[C@@H]1CCc2[nH]c3ccc(C(N)=O)cc3c2C1 | -0.658% | 
2 | NCCCC[C@H](NC(=O)[C@@H]1CCCN1C(=O)[C@@H]1CSSC[C@H](N)C(=O)N[C@@H](Cc2ccc(O)cc2)C(=O)N[C@@H](Cc2ccccc2)C(=O)N[C@@H](CCC(N)=O)C(=O)N[C@@H](CC(N)=O)C(=O)N1)C(=O)NCC(N)=O | -14.9% and -14.7% | 
3 | COc1cc2[nH]c(C)c(CCN3CCN(c4ccccc4)CC3)c2cc1OC | 16.1% | 
4 | O=S(O)CO | 18.2% | 
5 | NCCCC[C@H](NC(=O)[C@@H]1CCCN1C(=O)[C@@H]1CSSC[C@H](N)C(=O)N[C@@H](Cc2ccccc2)C(=O)N[C@@H](Cc2ccccc2)C(=O)N[C@@H](CCC(N)=O)C(=O)N[C@@H](CC(N)=O)C(=O)N1)C(=O)NCC(N)=O | -4.07% | 
6 | CC(C)(C)CC(=O)OCC(=O)[C@@]12OC(C)(C)O[C@@H]1C[C@H]1[C@@H]3CCC4=CC(=O)C=C[C@]4(C)[C@@]3(F)[C@@H](O)C[C@@]12C | -15% | 
7 | O=C(O)c1ccccc1[O-].O=C(O)c1ccccc1[O-].[Zn+2] | 3.06% | 
8 | CCCCCCCCCCCCCCCCCC(=O)[O][Al] | -2.25% | 
9 | CCCC1([C@H](O)C/C=C/[C@H]2[C@H](O)CC(=O)[C@@H]2CCCCCCC(=O)OC)CCC1 | 2.12% | 
10 | C/C=C1\NC(=O)[C@H]2CSSCC/C=C/[C@H](CC(=O)N[C@H](C(C)C)C(=O)N2)OC(=O)C(C(C)C)NC1=O (stereo partly drawn) |  | 0.59 µM (active)
11 | CCCCC(=O)O | -7.14% and 15.8% | 
12 | O=C(Cn1c(=O)sc2ccc(Cl)cc21)N1CCN(CCO)CC1 | -8.47% | 
13 | CC1(S(=O)(=O)O)CC(=O)c2ccccc2C1=O (stereo not drawn) |  | 6.31 µM (active)
14 | C[N+](C)(CCCCCC[N+](C)(C)C1c2ccccc2-c2ccccc21)C1c2ccccc2-c2ccccc21 | -0.956% | 
15 | COCC1=C(C(=O)OC(C)OC(=O)OC(C)C)N2C(=O)[C@@H](NC(=O)/C(=N\OC)c3csc(N)n3)[C@H]2SC1 (stereo partly drawn) | -2.17% and -16.2% | 
16 | CC(C)(C)NC(=O)[C@H]1CC[C@H]2[C@@H]3CC=C4C=C(C(=O)O)CC[C@]4(C)[C@H]3CC[C@]12C | -20.3% | 
17 | CCCCCCCCCCCCCCCC(=O)OC/C=C(C)/C=C/C=C(C)/C=C/C1=C(C)CCCC1(C)C | -4.83% | 
18 | NCCC(=O)[N-][C@@H](Cc1cnc[nH]1)C(=O)O.[Zn] | 14.2% | 
19 | C/C=C(/CC[C@@H](C)[C@H]1CC[C@H]2C3=CC[C@H]4[C@H](C)[C@@H](O)CC[C@]4(C)[C@H]3CC[C@]12C)C(C)C | -5.29% | 
20 | CS(=O)(=O)Nc1cc2occ(NC=O)c(=O)c2cc1Oc1ccccc1 | -2.7% | 
21 | CCCCc1cc2c(=O)c(C(=O)OC)c[nH]c2cc1OCc1ccccc1 | 5.7% | 
22 | C[C@H]1C[C@@H]2[C@H]([C@@H](O)C[C@@]3(C)[C@H]2CC[C@]3(O)C(=O)COC(=O)CCC(=O)O)[C@@]2(C)C=CC(=O)C=C12 | -6.5% | 
23 | O=C(O)[C@@H](O)[C@H](O)[C@H](O)[C@@H](O)C(=O)O (tested in a mixture with another compound) | 5.9% | 
24 | Cc1c(N)nc(C(CC(N)=O)NCC(N)C(N)=O)nc1C(=O)NC(C(=O)NC(C)C(O)C(C)C(=O)NC(C(=O)NCCc1nc(-c2nc(C(=O)NCCCN[C@@H](C)c3ccccc3)cs2)cs1)C(C)O)C(O[C@@H]1O[C@@H](CO)[C@@H](O)[C@H](O)[C@@H]1O[C@H]1O[C@H](CO)[C@@H](O)[C@H](OC(N)=O)[C@@H]1O)c1cnc[nH]1 (stereo partly drawn) | 6.97% | 
25 | O=P(O)(O)OC(Cn1cncn1)(Cn1cncn1)c1ccc(F)cc1F | 1.82% | 
26 | CCCCCCCCCCCCCCCC(=O)OC[C@H](O)[C@H]1OC(=O)C(O)=C1O | 0.191% | 
27 | NC(=O)C[C@@H](N)C(=O)O | -9.98% | 
28 | OC(CN1CCCCC1)c1cc(-c2ccccc2)on1 (stereo not drawn) | -4.26% | 
